“And” between values parts separate entries of the source, which are not always exact repeats. Identical values can stand only once. Results filed as inconclusive are left out. More than one record can exist for a structure, and the calls need not agree. The source made the active and inactive calls. How the source made its calls, unless noted: active means hit-call score of the fitted dose curve at least 0.9, where 1 is the maximum; inactive means score below 0.9.
Experiments:
[1] = target: Retinoic acid receptor RXR-alpha (Homo sapiens) (UniProt P19793); assay: ATG_RXRa_TRANS: Attagene TRANS-FACTORIAL HepG2 Assay for human Retinoid X Receptor alpha (RXRa) (AID 2283012; active means hit-call score of the fitted dose curve at least 0.9, where 1 is the maximum)
Retinoic acid receptor RXR-alpha (Homo sapiens), sequence (P19793 whole entry, looked up, the tested form may be a part): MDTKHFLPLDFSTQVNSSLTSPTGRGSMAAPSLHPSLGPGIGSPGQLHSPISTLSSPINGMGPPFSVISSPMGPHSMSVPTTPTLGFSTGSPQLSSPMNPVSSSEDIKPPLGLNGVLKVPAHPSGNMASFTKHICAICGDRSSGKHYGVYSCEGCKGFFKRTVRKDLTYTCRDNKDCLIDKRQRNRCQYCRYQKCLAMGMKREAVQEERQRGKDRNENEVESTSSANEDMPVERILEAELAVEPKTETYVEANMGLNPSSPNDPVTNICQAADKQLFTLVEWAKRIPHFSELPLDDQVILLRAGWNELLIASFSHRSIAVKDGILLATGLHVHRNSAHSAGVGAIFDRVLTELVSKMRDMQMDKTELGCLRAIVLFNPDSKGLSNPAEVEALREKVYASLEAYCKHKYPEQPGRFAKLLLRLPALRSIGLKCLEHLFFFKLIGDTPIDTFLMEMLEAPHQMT
Procedure, shortened: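 Read-out: fluorescent reporter-transcript fragments quantified by capillary electrophoresis after RT-PCR. Transiently transfected HepG2 cells carrying GAL4-UAS reporters and NR-GAL4 chimeras were exposed to chemical for 24 h; activity scored as increase over DMSO.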

[2] = target: human Retinoid X Receptor beta (RXRb), RXRB (gene 6257) (UniProt P28702); assay: ATG_RXRb_TRANS: Attagene TRANS-FACTORIAL HepG2 Assay for human Retinoid X Receptor beta (RXRb) (AID 2283013; active means hit-call score of the fitted dose curve at least 0.9, where 1 is the maximum)
human Retinoid X Receptor beta (RXRb), RXRB (gene 6257), sequence (P28702 whole entry, looked up, the tested form may be a part): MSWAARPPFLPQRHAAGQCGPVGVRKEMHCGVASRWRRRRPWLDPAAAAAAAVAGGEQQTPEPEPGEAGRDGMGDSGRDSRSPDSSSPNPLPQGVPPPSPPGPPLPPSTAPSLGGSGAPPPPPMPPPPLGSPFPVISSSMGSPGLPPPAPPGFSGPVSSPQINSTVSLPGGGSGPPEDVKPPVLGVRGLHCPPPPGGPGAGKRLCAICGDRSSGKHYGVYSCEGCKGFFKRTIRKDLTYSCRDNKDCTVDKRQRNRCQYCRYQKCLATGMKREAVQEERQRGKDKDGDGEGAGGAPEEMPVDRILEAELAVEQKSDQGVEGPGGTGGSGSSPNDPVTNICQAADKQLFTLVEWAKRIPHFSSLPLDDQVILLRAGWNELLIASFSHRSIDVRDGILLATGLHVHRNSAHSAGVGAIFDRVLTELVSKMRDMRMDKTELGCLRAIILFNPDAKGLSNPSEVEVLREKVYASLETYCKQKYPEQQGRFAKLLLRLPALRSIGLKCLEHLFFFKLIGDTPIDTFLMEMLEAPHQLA
Procedure, shortened: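 Read-out: reporter mRNA induction via RT-PCR plus capillary electrophoresis fluorescence, analysed as signal increase relative to DMSO. Cells were human HepG2, transiently transfected with GAL4-UAS reporter constructs and chimeric receptor-Gal4 fusions, dosed for 24 h.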

[3] = target: human Thyroid Receptor alpha (THRa1), THRA (gene 7067) (UniProt P10827); assay: ATG_THRa1_TRANS: Attagene TRANS-FACTORIAL HepG2 Assay for human Thyroid Receptor alpha (THRa1) (AID 2283014; active means hit-call score of the fitted dose curve at least 0.9, where 1 is the maximum)
human Thyroid Receptor alpha (THRa1), THRA (gene 7067), sequence (P10827 whole entry, looked up, the tested form may be a part): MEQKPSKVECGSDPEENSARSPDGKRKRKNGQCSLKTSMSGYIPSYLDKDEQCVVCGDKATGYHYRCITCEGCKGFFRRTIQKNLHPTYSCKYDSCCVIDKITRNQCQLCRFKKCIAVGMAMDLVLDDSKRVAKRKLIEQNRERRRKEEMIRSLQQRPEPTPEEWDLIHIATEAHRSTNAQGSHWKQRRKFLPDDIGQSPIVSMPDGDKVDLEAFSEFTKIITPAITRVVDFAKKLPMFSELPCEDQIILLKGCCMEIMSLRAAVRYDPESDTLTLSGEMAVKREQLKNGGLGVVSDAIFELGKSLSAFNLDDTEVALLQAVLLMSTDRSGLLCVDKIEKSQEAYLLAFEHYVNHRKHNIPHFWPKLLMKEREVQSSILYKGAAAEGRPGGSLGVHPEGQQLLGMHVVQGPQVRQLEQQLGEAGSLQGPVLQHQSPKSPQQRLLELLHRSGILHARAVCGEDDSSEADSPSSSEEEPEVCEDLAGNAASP
Procedure, shortened: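 Transient HepG2 transfection, NR-Gal4 chimera driving GAL4-UAS reporters; 24 h compound exposure; total RNA, oligo(dT) RT, PCR, fluorescent primer extension, capillary electrophoresis. Upward direction vs DMSO control.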

[4] = read-out: E-selectin (Homo sapiens) (UniProt P16581); assay: BSK_3C_Eselectin: BioMAP Diversity Plus: 3C Assay for Eselectin Biomarker Activity (AID 2283015); settings: primary human endothelial cells (HUVEC); actives raise or lower the signal
Procedure, shortened: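 HUVEC, 3C stimulation; compound exposure 24 h; E-selectin by ELISA; gain- or loss-of-signal fitted bidirectionally vs DMSO baseline.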

[5] = read-out: Interleukin-1 alpha (IL1a), IL1A (gene 3552); assay: BSK_BE3C_IL1a: BioMAP Diversity Plus: BE3C Assay for Interleukin-1 alpha (IL1a) Biomarker Activity (AID 2283016); settings: primary human bronchial epithelial cells; actives raise or lower the signal
Procedure, shortened: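 ELISA read-out of IL-1a from human lung bronchial epithelial primary cells, 24 h post-dose. Gain or loss of signal fitted relative to DMSO negative control.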

[6] = read-out: Monocyte Chemoattractant Protein-1 (MCP1), CCL2 (gene 6347); assay: BSK_3C_MCP1: BioMAP Diversity Plus: 3C Assay for Monocyte Chemoattractant Protein-1 (MCP1) Biomarker Activity (AID 2283017); settings: primary human endothelial cells (HUVEC); actives raise or lower the signal
Procedure, shortened: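 HUVEC, 3C system; 24 h chemical exposure; MCP-1 by ELISA; bidirectional curve fit vs DMSO baseline.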

[7] = read-out: Monocyte Chemoattractant Protein-1 (MCP1), CCL2 (gene 6347); assay: BSK_4H_MCP1: BioMAP Diversity Plus: 4H Assay for Monocyte Chemoattractant Protein-1 (MCP1) Biomarker Activity (AID 2283018); settings: primary human endothelial cells (HUVEC); actives raise or lower the signal
Procedure, shortened: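 HUVEC primary cells, 24 h post-dose, MCP-1 by ELISA. Gain or loss of signal fitted bidirectionally vs DMSO baseline. Cytotoxicity: SRB stain (0.1% after 10% TCA fixation), read 560 nm, parallel cultures.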

[8] = read-out: Human Leukocyte Antigen - DR isotype (HLADR), HLA-DRA (gene 3122); assay: BSK_3C_HLADR: BioMAP Diversity Plus: 3C Assay for Human Leukocyte Antigen - DR isotype (HLADR) Biomarker Activity (AID 2283019); settings: primary human endothelial cells (HUVEC); actives raise or lower the signal
Procedure, shortened: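 HUVEC, 3C stimulation, 24 h post-dose; HLA-DR by ELISA; bidirectional curve fit vs DMSO baseline; gain or loss of signal scored.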

[9] = read-out: Interleukin-8 (IL8), CXCL8 (gene 3576); assay: BSK_3C_IL8: BioMAP Diversity Plus: 3C Assay for Interleukin-8 (IL8) Biomarker Activity (AID 2283020); settings: primary human endothelial cells (HUVEC); actives raise or lower the signal
Procedure, shortened: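 HUVEC, 3C stimulation; 24 h compound exposure; IL-8 read by ELISA; gain or loss of signal fitted relative to DMSO control.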

[10] = read-out: Monokine induced gamma interferon (MIG), CXCL9 (gene 4283); assay: BSK_3C_MIG: BioMAP Diversity Plus: 3C Assay for Monokine induced gamma interferon (MIG) Biomarker Activity (AID 2283021); settings: primary human endothelial cells (HUVEC); actives raise or lower the signal
Procedure, shortened: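 HUVEC, 3C system; 24 h chemical exposure; MIG by ELISA; bidirectional fit vs DMSO baseline.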

[11] = target: human Vitamin D Receptor (VDR), VDR (gene 7421) (UniProt P11473); assay: ATG_VDR_TRANS: Attagene TRANS-FACTORIAL HepG2 Assay for human Vitamin D Receptor (VDR) (AID 2283022; active means hit-call score of the fitted dose curve at least 0.9, where 1 is the maximum)
human Vitamin D Receptor (VDR), VDR (gene 7421), sequence (P11473 whole entry, looked up, the tested form may be a part): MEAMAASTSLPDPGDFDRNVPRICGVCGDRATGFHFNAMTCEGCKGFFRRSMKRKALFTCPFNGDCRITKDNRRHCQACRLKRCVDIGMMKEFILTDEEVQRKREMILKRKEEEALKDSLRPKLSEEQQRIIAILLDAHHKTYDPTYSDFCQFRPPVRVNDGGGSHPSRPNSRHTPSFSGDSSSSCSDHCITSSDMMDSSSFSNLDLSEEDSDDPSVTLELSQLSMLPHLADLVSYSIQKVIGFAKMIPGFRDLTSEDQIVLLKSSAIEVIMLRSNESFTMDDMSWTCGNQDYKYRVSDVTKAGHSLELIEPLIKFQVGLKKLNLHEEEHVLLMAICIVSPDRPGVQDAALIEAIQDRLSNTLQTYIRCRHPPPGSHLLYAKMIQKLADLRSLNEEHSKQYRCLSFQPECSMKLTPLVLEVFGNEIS
Procedure, shortened: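 RT-PCR/capillary electrophoresis read-out of reporter mRNA induction in transiently transfected HepG2; 24 h dosing; chimeric NR-Gal4 (TRANS format); gain-of-signal fit against DMSO baseline.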

[12] = BSK_3C_SRB: Viability Assessment in the BioMAP Diversity Plus: 3C Assay (AID 2283023); settings: primary human endothelial cells (HUVEC);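 further: fitted both ways against DMSO so a hit may be signal rise or drop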
Procedure, shortened: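 HUVEC, 24 h post-dose; 10% TCA fix, 0.1% SRB stain, A560 nm. Bidirectional curve fit vs DMSO negative control.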

[13] = read-out: Matrix Metallopeptidase 1 (MMP1), MMP1 (gene 4312); assay: BSK_BE3C_MMP1: BioMAP Diversity Plus: BE3C Assay for Matrix Metallopeptidase 1 (MMP1) Biomarker Activity (AID 2283024); settings: primary human bronchial epithelial cells; actives raise or lower the signal
Procedure, shortened: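 ELISA read-out of MMP1 in human lung bronchial epithelial primary cultures, 24 h post-dose; bidirectional curve fit vs DMSO baseline, gain or loss of signal scored.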

[14] = read-out: Pselectin, SELP (gene 6403); assay: BSK_4H_Pselectin: BioMAP Diversity Plus: 4H Assay for Pselectin Biomarker Activity (AID 2283026); settings: primary human endothelial cells (HUVEC); actives raise or lower the signal
Procedure, shortened: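 HUVEC, 24 h chemical exposure; P-selectin read by ELISA. Bidirectional curve fit vs DMSO baseline; gain or loss of signal scored.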

[15] = BSK_4H_SRB: Viability Assessment in the BioMAP Diversity Plus: 4H Assay (AID 2283027); settings: primary human endothelial cells (HUVEC);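 further: cells exposed to compound for 24 h before staining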;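 on AC50: curves fitted both ways versus DMSO so AC50 may be loss or gain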
Procedure, shortened: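 Cytotoxicity read-out in primary human endothelial cells: after 24 h compound exposure, cells were TCA-fixed (10%), stained with 0.1% SRB and absorbance taken at 560 nm. Values fitted in both directions relative to DMSO.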

[16] = BSK_BE3C_SRB: Viability Assessment in the BioMAP Diversity Plus: BE3C Assay (AID 2283028); settings: primary human bronchial epithelial cells
Procedure, shortened: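 Primary human bronchial epithelium; chemical dosing, 24 h; 10% TCA fix, 0.1% SRB stain, A560; bidirectional fit vs DMSO baseline.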

[17] = read-out: Thrombomodulin, THBD (gene 7056); assay: BSK_3C_Thrombomodulin: BioMAP Diversity Plus: 3C Assay for Thrombomodulin Biomarker Activity (AID 2283029); settings: primary human endothelial cells (HUVEC); actives raise or lower the signal
Procedure, shortened: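 HUVEC, 3C conditions; compound 24 h; thrombomodulin by ELISA; bidirectional curve fit vs DMSO baseline; parallel SRB total-protein staining for cytotoxicity.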

[18] = read-out: Urokinase-type plasminogen activator receptor (uPAR), PLAUR (gene 5329); assay: BSK_4H_uPAR: BioMAP Diversity Plus: 4H Assay for Urokinase-type plasminogen activator receptor (uPAR) Biomarker Activity (AID 2283030); settings: primary human endothelial cells (HUVEC); actives raise or lower the signal
Procedure, shortened: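 HUVEC, 24 h post-dose; uPAR by ELISA; bidirectional fit vs DMSO baseline.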

[19] = read-out: Vascular endothelial growth factor receptor 2 (Homo sapiens) (UniProt P35968); assay: BSK_4H_VEGFRII: BioMAP Diversity Plus: 4H Assay for Vascular endothelial growth factor receptor 2 (VEGFR2) Biomarker Activity (AID 2283031); settings: primary human endothelial cells (HUVEC); actives raise or lower the signal;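 on AC50: cell-surface VEGFR2 protein level quantified by ELISA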
Procedure, shortened: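 HUVEC (human primary), 4H system; 24 h post-dose; VEGFRII by ELISA; bidirectional curve fit vs DMSO baseline; gain or loss of signal scored.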

[20] = BSK_3C_Vis: BioMAP Diversity Plus: 3C Assay for Morphology Visualization (AID 2283025); settings: primary human endothelial cells (HUVEC);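 further: fitted both ways so gain or loss versus DMSO counts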;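 on AC50: light microscopy image of cell morphology used as background control; cells imaged 24 h after dosing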
Procedure, shortened: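 HUVEC, 3C system; light microscopy of morphology at 24 h post-dose. Bidirectional fit vs DMSO baseline. Secondary readout, background-control function.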

Measured: AC50

E-selectin (Homo sapiens), sequence (P16581 whole entry, looked up): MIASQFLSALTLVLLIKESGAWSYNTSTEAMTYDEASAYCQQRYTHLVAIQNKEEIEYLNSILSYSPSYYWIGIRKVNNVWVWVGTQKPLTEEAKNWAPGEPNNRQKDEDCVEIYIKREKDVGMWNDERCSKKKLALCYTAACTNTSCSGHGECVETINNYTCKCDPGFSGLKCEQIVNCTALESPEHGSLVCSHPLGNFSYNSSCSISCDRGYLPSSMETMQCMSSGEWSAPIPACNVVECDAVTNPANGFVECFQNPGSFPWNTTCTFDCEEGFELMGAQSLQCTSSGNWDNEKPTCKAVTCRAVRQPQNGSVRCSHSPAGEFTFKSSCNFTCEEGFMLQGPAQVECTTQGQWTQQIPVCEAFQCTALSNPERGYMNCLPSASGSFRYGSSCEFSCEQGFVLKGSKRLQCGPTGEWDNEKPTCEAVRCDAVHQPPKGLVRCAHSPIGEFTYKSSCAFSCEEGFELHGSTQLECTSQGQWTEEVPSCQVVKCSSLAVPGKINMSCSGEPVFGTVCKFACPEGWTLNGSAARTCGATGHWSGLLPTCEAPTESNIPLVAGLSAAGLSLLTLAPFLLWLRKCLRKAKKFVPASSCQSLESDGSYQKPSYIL

O=C(Nc1ccc2c(O)c(N=Nc3ccc(N=Nc4ccc(S(=O)(=O)O)cc4)cc3)c(S(=O)(=O)O)cc2c1)c1ccccc1
active: [9] 20 µM | [13] 16 µM and 10.4 µM
inactive: [1] | [2] | [3] | [4] | [5] | [6] | [7] | [8] | [9] | [10] | [11] | [12] | [14] | [15] | [16] | [17] | [18] | [19]

Nc1c(Cl)cc(Cl)cc1[N+](=O)[O-]
inactive: [1] | [2] | [3] | [11]

CC(C)CCOC(=O)c1ccccc1
inactive: [1] | [2] | [3]

C=C1C[C@]23C[C@@]1(O)CC[C@H]2[C@@]12C=C[C@H](O)[C@@](C)(C(=O)O1)[C@H]2[C@@H]3C(=O)O
inactive: [1] | [2] | [3] | [11]

CC1(C)C(=O)N(Cl)C(=O)N1Br
inactive: [1] | [2] | [3]

Clc1cc(Cl)c(-c2c(Cl)c(Cl)cc(Cl)c2Cl)cc1Cl
active: [4] 13.8 µM | [5] 1.98 µM | [6] 16 µM | [7] 8.9 µM | [8] 15.2 µM | [9] 1.98 µM | [12] 15.8 µM | [20] 19.9 µM | [14] 10 µM | [15] 18.8 µM | [18] 17.4 µM | [19] 10 µM
inactive: [1] | [2] | [3] | [10] | [13] | [16] | [17]

O=C1OC2(c3ccccc31)c1ccc(O)c(Br)c1Oc1c2ccc(O)c1Br
inactive: [1] | [2] | [3] | [10] | [11] | [12] | [13] | [15] | [16]
active: [4] 24.7 µM | [5] 9.21 µM | [6] 20 µM | [7] 25.4 µM | [8] 20 µM | [9] 24.4 µM | [20] 37.5 µM | [14] 20 µM | [17] 20 µM | [18] 20 µM | [19] 13.7 µM

COc1ccc(CCC(C)=O)cc1
inactive: [1] | [2] | [3] | [11]

O=C(O)CNc1ccccc1
inactive: [1] | [2] | [3] | [11]

O=C1OC[C@H](Cc2cccc(O)c2)[C@H]1Cc1cccc(O)c1
inactive: all assays above

Nc1ccc(NCCO)c([N+](=O)[O-])c1
active: [2] 18.1 µM
inactive: [1] | [3]

From PubChem BioAssay (EPA / NIEHS)
